From PubChem BioAssay (NCI) come the findings set out here.

SMILES strings stand for the structures. About 83,000 compounds went through this panel and 20% of them were active in at least one assay; those are over-represented in the sample as a whole.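 48-hour exposure, single concentration, 96-well plates; percent growth endpoint where 0 means no net growth. Active: below 10.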 Active and inactive are the calls of the source.

The subject of the experiment is HL-60(TB) leukemia. As to the kind of experiment: NCI-60 one-dose screen, 48 h (100 = growth as untreated, 0 = no growth, -100 = all killed). The settings on record: 10 µM unless noted.
With `CCC1(C2CCCC2)NC(=O)NC1=O` (stereo not given), the growth is 90.9% (inactive).

For `CCN(CC)Cc1cc(Nc2nc(NC3CCC(N(C)C)CC3)c3ccccc3n2)ccc1OC` (stereo not given), the growth was 69% (inactive).

`O=C1OCC/C1=C\OCCCO/C=C1\CCOC1=O`: the growth was 104% (inactive).

On to `COc1cc(/C=N/NC(=O)c2ccc3nc(-c4ccc(Cl)cc4)[nH]c3c2)cc(OC)c1OC`, for which the growth was 44.9% (inactive).

For `NC(=O)c1cc(Br)ccc1NC(=O)/C=C/c1ccccc1`, the growth is -22.9% (active).

For the compound `[O-]/[N+](=C\c1ccc(-n2cc(Cc3ccccc3Cc3cn(-c4ccc(/C=[N+](/[O-])c5ccccc5)cc4)nn3)nn2)cc1)c1ccccc1`, the growth is 98.4% (inactive).

Regarding `CCOC(=O)N1C/C(=C/c2ccc(Cl)cc2)C(=O)/C(=C/c2ccc(Cl)cc2)C1`, the growth was 61.5% (inactive).

Consider `O=c1oc2c([nH]c3ccc4ccccc4c32)c2ccccc12`, for which the growth was 129% (inactive).

On to `CCn1nc(C#Cc2c(C)ccc3c(Nc4ccc(Cl)cc4)nccc23)c2c(N)ncnc21`, for which the growth was -16% (active).

Take `CCOC(=O)CCN(CCC(=O)OCC)c1ccccc1`: the growth was 104% (inactive).

With `COc1cc(/C=C2\CCCC3=C2N=C2SC(C)=CN2C3c2cc(OC)c(OC)c(OC)c2)cc(OC)c1OC` (stereo not given), the growth is -11.9% (active).

Regarding `Cn1nc(C(C)(C)C)cc1NC(=O)Cc1ccc(/C=C2\C(=O)Nc3ccccc32)cc1`, the growth was 48.2% (inactive).

On to `CC(C)=CCC/C(C)=C/CC/C(C)=C/CC/C=C(\C)CC/C=C(\C)CCC(=O)Nc1ccn(C2OC(CO)C(O)C2(F)F)c(=O)n1` (stereo not given), for which the growth was -21.3% (active).

For the compound `NCCCNc1nc2ccccc2c2c(=O)c3cc(Cl)ccc3sc12`, the growth was -56.8% (active).

On to `COc1cc(-c2ccc3cc(OC)c(OC)c(OC)c3c2)cc(OC)c1OC`, for which the growth is 67.4% (inactive).

Regarding `COc1cc(OC)cc(C(=O)C[n+]2cccc3cc[nH]c32)c1`, the growth was 99% (inactive).

Consider `CC(=O)c1ccc(NS(=O)(=O)c2ccc([N+](=O)[O-])cc2)cc1`, for which the growth is 90.3% (inactive).

`CCCCCCCCCCCCCCCCCCOc1ccc(CC(=O)OCC[N+]2(C)CCCC2)cc1`: the growth was 101% (inactive).

Take `COc1cc(C2=NN(c3ccc(S(N)(=O)=O)cc3)C(c3ccc(Cl)cc3)C2)cc(OC)c1OC` (stereo not given): the growth was -25.8% (active).

As to `O=C(/C=C/c1cc(CN2CCOCC2)c(O)c2ncccc12)c1cc(CN2CCOCC2)c(O)c2ncccc12`, the growth is 22% (inactive).

Regarding `CCN(CC)/C([O-])=c1\cccc\c1=C1\N=C(c2ccccc2)N=C1[n+]1ccc(-c2ccccc2)cc1`, the growth was 92.2% (inactive).

Consider `O=C1/C(=C/c2ccccn2)NC(=S)N1c1ccccc1Cl`, for which the growth is 26.9% (inactive).

In the case of `COc1ccccc1NC1=C(N2CCCCC2)C(=O)c2ccccc2C1=O`, the growth is 72.6% (inactive).

For `C=CCn1c(=O)c2cnc(Nc3ccc(N4CCN(C)CC4)cc3)nc2n1-c1cccc(C(C)(C)O)n1`, the growth is -22.4% (active).

`CN1CCN(Cc2ccc(NC(=O)c3cncc(C#Cc4cnc(N)c5ncccc45)c3)cc2Cl)CC1`: the growth was 21.5% (inactive).

As to `C[C@@H]1CC[C@@H]2[C@@H]1[C@H](OC(=O)/C=C/c1ccccc1)[C@]1(C3CCCCC3)C[C@@H](OC(=O)CO)[C@@]2(C)O1`, the growth is 74.5% (inactive).

For the compound `O=C(Nc1ccc(Oc2cccc(Cl)c2)c(Cl)c1)c1cccnc1`, the growth was 6.06% (active).

For `NS(=O)(=O)c1ccc(N2N=C(c3ccccc3)CCC2=O)cc1`, the growth is 64.2% (inactive).

As to `CC1(C)CC(=O)c2c(ccc(C(=O)C[C@@H](N)CO)c2N)O1`, the growth was 35.7% (inactive).

Consider `C=C(C)[C@@H]1CC[C@]2(C(=O)NC3CCCCC3)CC[C@]3(C)[C@H](CC[C@@H]4[C@@]5(C)CCC(=O)C(C)(C)[C@@H]5CC[C@]43C)[C@@H]12`, for which the growth was 76.6% (inactive).

As to `Cc1ccc(CNc2ccc3nc(CCC4CCCCC4)[nH]c3c2)cc1`, the growth is 14.8% (inactive).

For the compound `COc1cc(OC)cc(-c2ccc(-c3ccc(C(=N)N)o3)o2)c1`, the growth is 4.66% (active).

On to `CC(=N\N=C(N)N)/C(=N/N=C(N)N)c1ccccc1`, for which the growth was 98.7% (inactive).

Take `O=C(Nc1ccncc1)C(=O)c1cn(S(=O)(=O)c2cc(Cl)cc(Cl)c2)c2ccccc12`: the growth was 58.9% (inactive).

As for `NC(=O)c1ccccc1OCC(O)CO` (stereo not given), the growth was 108% (inactive).

Consider `CC(C)C[C@@H](NC(=O)[C@@H](Cc1ccccc1)NC(=O)c1cnccn1)B1Oc2ccc(C[C@H](NC(=O)[C@H](Cc3ccc4c(c3)OB([C@@H](CC(C)C)NC(=O)[C@@H](Cc3ccccc3)NC(=O)c3cnccn3)O4)NC(=O)[C@@H](N)CC3CCC4OB([C@@H](CC(C)C)NC(=O)[C@@H](CC5CCCCC5)NC(=O)C5CNCCN5)OC4C3)C(=O)NCCCC[C@@H]3NC(=O)[C@@H](Cc4ccccc4)NC(=O)[C@H](CC(=O)O)NC(=O)CNC(=O)[C@H](CCCNC(=N)N)NC3=O)cc2O1` (stereo not given in full), for which the growth is -2.54% (active).

As for `CC12CCC3c4ccc(O)cc4CCC3C1CCC2=O` (stereo not given), the growth was 79.4% (inactive).

Consider `N#C/C(=C\c1ccc(F)cc1)n1nc2cccc(F)c2n1`, for which the growth is 8.65% (active).

With `NS(=O)(=O)c1ccc(-n2ncc3c(N/N=C/c4ccccc4)ncnc32)cc1`, the growth is 83.1% (inactive).

As to `Cc1ccc(C(C)C)c(OCC(=O)O)c1`, the growth is 117% (inactive).
